Results: PubChem BioAssay (NCI)
Compounds without any hit were thinned out: in the full panel of roughly 83,000, 20% have a hit.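 96-well plates, one dose, 48 hours. Percent growth reported; active if below 10.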 Values without a mark were called inactive. The source made the active and inactive calls.

What was measured:
Experiment in all cases: NCI-60 one-dose screen, 48 h (100 = growth as untreated, 0 = no growth, -100 = all killed)
Conditions in all cases: 10 µM unless noted
T-47D breast = tested on: T-47D breast
BT-549 breast = tested on: BT-549 breast
MDA-MB-435 melanoma = tested on: MDA-MB-435 melanoma
SW-620 colon = tested on: SW-620 colon
MCF7 breast = tested on: MCF7 breast
HCT-116 colon = tested on: HCT-116 colon
HCC-2998 colon = tested on: HCC-2998 colon
KM12 colon = tested on: KM12 colon
MDA-MB-468 breast = tested on: MDA-MB-468 breast

Compound | growth (T-47D breast) | growth (BT-549 breast) | growth (MDA-MB-435 melanoma) | growth (SW-620 colon) | growth (MCF7 breast) | growth (HCT-116 colon) | growth (HCC-2998 colon) | growth (KM12 colon) | growth (MDA-MB-468 breast)
Nc1nnc(-c2c[nH]c3ccc(Br)cc23)c(-c2c[nH]c3ncc(Br)cc23)n1 | 16.7% | 35.4% | 30.3% | 50.2% | 12.3% | 17.1% | 48.5% | 32.6% | 26.1%
COc1ccccc1C(=O)NN1C(=O)/C(=C/C2=Cc3ccccc3OC2)SC1=S | 104% | 83.6% | 110% | 114% | 92.9% | 95.7% | 117% | 99.5% | 115%
Cc1ccc(NCC(=O)Cn2cc(COc3ccc(C=Nc4cnc5ccccc5c4)cc3)nn2)cc1 | 105% | 115% | 113% | 113% | 102% | 110% | 101% | 105% | 
CCCCCCCCc1ccc(C(=O)Nc2cccc(P(=O)(O)O)c2)cc1 | 125% | 110% | 103% | 100% | 91.8% | 94.3% | 114% | 103% | 
CN(C)c1nc(NCCNS(=O)(=O)c2ccc(C(=O)/C=C/c3ccc(Cl)cc3)cc2)nc(Nc2ccc(F)cc2)n1 | -10% (active) | -66.9% (active) | -87.8% (active) | -95.1% (active) | -77.1% (active) | -91.4% (active) | -91.6% (active) | -83.6% (active) | -25.9% (active)
Cn1cc(-c2nnc(N)nc2-c2c[nH]c3ccccc23)c2cccnc21 | 44.6% | 34.7% | -28.9% (active) | 16.5% | 22.5% | 18.2% | 81% | 17.2% | 
COc1cc2c(c(OC)c1OC)C(=O)CC(c1cccc(NC(=O)c3cc(NC(=O)[C@@H](N)CO)ccc3C)c1)O2 (some centres undefined) | 110% | 121% | 120% | 119% | 103% | 116% | 115% | 108% | 92.6%
Cc1cccc(-c2nc(Nc3cccc(S(N)(=O)=O)c3)c3ccccc3n2)c1 | 36.4% | 88.6% | 46.4% | 67.6% | 33.3% | -5.73% (active) | -1.53% (active) | 11.6% | 38.6%
Cc1cccc(NC(=O)CN2CCN(c3ncnc4c3cnn4-c3ccccc3)CC2)c1 | 72.1% | 89.9% | 93.4% | 92% | 74.8% | 58.6% | 107% | 90.4% | 89.2%
Cn1cc(NC(=O)c2cc(NC(=O)c3ccc(C#Cc4ccccc4)cc3)cn2C)cc1C(=O)NCCCN1CCOCC1 | 22.2% | 73.5% | -56.6% (active) | -44.3% (active) | -93.1% (active) | -87.3% (active) | -56% (active) | 3.14% (active) | -69.7% (active)
COc1ccc(-c2ccnc(SCc3cc4cc(Cl)ccc4[nH]c3=O)n2)cc1 | 62.1% | -18.5% (active) | 68.5% | 69.1% | 73% | 26.6% | 100% | 94.7% | 54.9%
C=C1CCC2C3(C)COC(c4ccccc4)OC3CCC2(C)C1CC(NCc1ccccc1)C1=CCOC1=O (centres undefined) | 63.6% | 73.4% | 85% | 89.8% | 70.2% | 69% | 81.2% | 85.6% | 49.3%
CC1(C)CC[C@]2(C(=O)Nc3ccccc3)CC[C@]3(C)C(=CCC4[C@@]5(C)C[C@@H](O)[C@H](O)[C@@](C)(CO)C5CC[C@]43C)C2C1 (some centres undefined) | 26.9% | 57% | 47.9% | 72.2% | 19.6% | 34.3% | 81.9% | 55.7% | 22.2%
COc1cc2c(c(OC)c1OC)C(=O)CC(c1cccc(NC(=O)c3cc(NC(=O)[C@H](CO)NC(=O)OC(C)(C)C)ccc3Cl)c1)O2 (some centres undefined) | 13.5% | -3.14% (active) | 10.1% | 44% | 12.2% | 14.4% | 73% | 14.5% | 19.8%
O=C(c1ccccc1)c1ccc2nc(-c3ccc(F)cc3)[nH]c2c1 | 47.5% | 40.1% | 57.6% | 28.2% | 35.9% | 41.7% | 91% | 65% | 42.8%
O=C(c1ccc(OCCN2CCOCC2)cc1)C1[C@H](c2ccc(Cl)cc2)[C@@H](c2ccccc2)NC12C(=O)Nc1ccc(Br)cc12 (some centres undefined) | 26.3% | 54.1% | 39.1% | 37.3% | 1.4% (active) | 4.57% (active) | -41.2% (active) | 11.7% | -8.11% (active)
Cc1ccc(C2=NN(c3nc(-c4cc5ccccc5oc4=O)cs3)C(c3ccc(C)cc3)C2)cc1 (centres undefined) | 91.8% | 120% | 107% | 105% | 63.4% | 110% | 118% | 106% | 78.2%
C#CCOc1cc(N(CC)CC)ccc1C(C(=O)NC(C)(C)C)N(C(=O)C1CCc2cc(F)ccc2O1)c1ccccc1Br (centres undefined) | 55.6% | 63.7% | 50.6% | 59.2% | 28.7% | 27.5% | 93.5% | 40.4% | 38.2%
CCCCNC(=S)Nc1ccc(OCc2nc3ccccc3[nH]2)cc1 | 45.3% | 65.9% | 49.6% | 91.5% | 46.5% | 63.7% | 59.6% | 1.01% (active) | 69.6%
CN(C)CCCNC(=O)c1cc(NC(=O)c2cc(NC(=O)c3ccc(/C=C/c4ccccc4)cc3)cn2C)cn1C | 54.5% | 69.2% | 58.6% | 7.42% (active) | -85.9% (active) | 0.824% (active) | 42.3% | -16.5% (active) | 37.4%
CN(C)c1nc(NCCNS(=O)(=O)c2ccc(C3=Nc4c(N)nc(N)nc4NC(c4ccc(F)cc4)C3)cc2)nc(Nc2ccc(F)cc2)n1 (centres undefined) | 40.6% | 48.7% | 31% | 39.4% | 5.29% (active) | 30.6% | 28.6% | 24.5% | -40.7% (active)
O=C(Cn1nc(-c2ccccc2)ccc1=O)N/N=C/c1ccc(N2CCOCC2)cc1 | 69.4% | 121% | 97.6% | 102% | 83.8% | 103% | 113% | 102% | 104%
COc1ccc(C2=NN(c3ccccc3)C(c3ccc(OC)c(OCc4ccccc4)c3)C2)cc1OC (centres undefined) | 84.4% | 107% | 97.2% | 101% | 84.9% | 74.8% | 107% | 97.7% | 101%
CC(/C=C1\SC(=S)N(CCCC(=O)NC(CC(C)C)C(=O)O)C1=O)=C\c1ccccc1 (centres undefined) | 89.7% | 78% | 94.8% | 112% | 82.1% | 71% | 108% | 57.9% | 86.7%
COCOc1cc2oc(C(=O)N[C@@H](Cc3ccccc3)C(O)C(=O)NCc3ccccc3)c(C)c(=O)c2cc1OCOC (some centres undefined) | 98% | 95.9% | 38.9% | 103% | 67.5% | -15.3% (active) | 114% | 64.8% | 79.9%
O=C(COc1ccc2c(c1)CCCC(=O)N2)NCc1ccccc1 | 95.7% | 104% | 3.41% (active) | 60.9% | 59.3% | 93.5% | 95.9% | 58.9% | 28.8%
CC(C)c1sc(NC(=O)c2cc(NC(=O)c3cc(NC(=O)c4nccn4C)cn3C)cn2C)nc1C(=O)NCCCN(C)C | 75.8% | 57.7% | 70.9% | 66.6% | 69.7% | 44.2% | 84.3% | 111% | 65.3%
O=C(NN1C(=O)/C(=C/C=C/c2ccc([N+](=O)[O-])o2)SC1=S)c1cccc(O)c1 | -44.1% (active) | -96% (active) | -93.3% (active) | -71.1% (active) | -61.9% (active) | -77.1% (active) | -94.8% (active) | -92.6% (active) | -73.4% (active)
